Inhibition data for 21 compounds are collected here from ChEMBL document CHEMBL1157539, “Thousands of chemical starting points for antimalarial lead identification” (Nature, 2010).

The structures appear in SMILES notation.

Type in all cases: functional
In assay [1] the test system is Plasmodium falciparum. The assay is described as follows: GSK_TCMDC: Inhibition of Plasmodium falciparum 3D7 in whole red blood cells, using parasite LDH activity as an index of growth. Test compounds present at 2uM.
Assay [2] concerns Plasmodium falciparum. The assay is described as follows: GSK_TCMDC: Inhibition of Plasmodium falciparum Dd2 in whole red blood cells, using parasite LDH activity as an index of growth. Test compounds present at 2uM.
Assay [3] relates to HepG2. The assay is described as follows: GSK_TCMDC: Percent inhibition of human HepG2 cell line. Test compounds present at 10uM.

As usually defined, the Inhibition is the percentage by which the read-out fell short of the control. As to `Fc1ccc2[nH]c(-c3ccc(-c4cccc(CN5CCN(CCN6CCOCC6)CC5)c4)cc3)nc2c1.O=C(O)C(F)(F)F`, the Inhibition in assay [1] is given as 100%; in assay [2], 100%; in assay [3], 35%.
As to `Br.COc1nc(-n2ccc(=N)cc2)nc2ccccc12`, the figures for the Inhibition in assay [1], in assay [2] and in assay [3] were 90%, 45% and 15%, respectively.
For `CN1CCCc2ccc(NC(=O)C=Cc3ccc(-c4ccc(F)cc4F)o3)cc2C1.O=C(O)C(F)(F)F`, the Inhibition in assay [1] was found to be 98%; in assay [2], 20%; in assay [3] it was 8%.
Regarding `Brc1cc(Br)c2c(c1)C(NCCCNC1CCNc3c(Br)cc(Br)cc31)CCN2` (stereo not drawn), the Inhibition amounted to 98% in assay [1], 25% in assay [2] and 18% in assay [3].
As to `COc1ccc(CNc2nc(NCCc3ccccc3)c3cc(OC)c(OC)cc3n2)cc1OC`, the Inhibition was 100% in assay [1], 100% in assay [2] and 48% in assay [3].
Consider `Cc1nc2cc(/C=C/C(=O)NC3CCC(CCN4CCc5ccc(C#N)cc5CC4)CC3)ccc2[nH]1.Cl` (stereo not drawn), for which the results for the Inhibition in assay [1], in assay [2] and in assay [3] were 88%, 21% and 7%, respectively.
Turning to `Cl.O=C(Nc1ccc2nccc(N3CCN4CCC[C@H]4C3)c2c1)c1ccc(Cl)c(Cl)c1`, the values for the Inhibition in assay [1], in assay [2] and in assay [3] were 100%, 98% and 18%, respectively.
In the case of `CCCCCCCN1CC[C@@H](CCCc2ccnc3ccc(OC)cc23)[C@@H](CNC)C1.O=C(O)C(=O)O`, the Inhibition in assay [1] is 100%; in assay [2] it was 95%; in assay [3] it was 25%.
Taken in the same sequence, the figures for `N#Cc1ccc(-c2ccc(C(=O)NCCCCN3CCC(c4cc(Br)c5c(c4OCC(N)=O)CCCC5)CC3)cc2)cc1` were 100%, 89% and 23%.
As for `CO/C(=C\C=C\c1cc2cc(Cl)c(Cl)cc2[nH]1)C(=O)NCCCN1CCN(c2cccc(CCO)c2)CC1`, the Inhibition in assay [1] amounted to 100%; in assay [2] it was 32%; in assay [3], 61%.
In the case of `COc1ccc(Nc2ncc3c(-c4cccc(NC(=O)Cc5cccc(F)c5)c4)c[nH]c3n2)cc1OC`, the Inhibition in assay [1] is recorded as 100%; in assay [2], 68%; in assay [3], 24%.
`COc1ccc(CNC2CCN(C)CC2)cc1-c1ccc(S(=O)(=O)NC2CCC2)cc1.O=C(O)C(F)(F)F`: the results for the Inhibition in assay [1], in assay [2] and in assay [3] were 98%, 76% and 58%, respectively.
Consider `O=C(Nc1cccc(-c2cccc(-c3nc4cc(C(F)(F)F)ccc4[nH]3)c2)c1)c1cccnc1`, for which the Inhibition in assay [1] was determined as 100%; in assay [2], 70%; in assay [3] it was 57%.
For the compound `Clc1ccc(Cn2nc(Br)nc2Br)c(Cl)c1`, the Inhibition in assay [1] came out at 96%; in assay [2], 96%; in assay [3] it was 4%.
As for `O=C(Nc1ccc([N+](=O)[O-])cc1)Nc1cc(C(F)(F)F)ccc1F`, the values for the Inhibition in assay [1], in assay [2] and in assay [3] were 89%, 46% and 8%, respectively.
`Oc1cc(NCc2ccccc2NCc2ccc(Cl)c(Cl)c2)nc2ccccc12`: the results for the Inhibition in assay [1], in assay [2] and in assay [3] were 93%, 98% and 10%, respectively.
For the compound `CCCCCCOc1ccc(C(=O)N[C@H]2CCN(CCCCCNC(=O)/C=C/c3ccc(Cl)c(Cl)c3)C2)cc1`, the values for the Inhibition in assay [1], in assay [2] and in assay [3] were 99%, 25% and 10%, respectively.
For the compound `COc1ccc([N+](=O)[O-])cc1N(Cc1ccccc1-c1ccccc1)S(=O)(=O)c1ccc(C(F)(F)F)cc1[N+](=O)[O-]`, the Inhibition in assay [1] came to 88%; in assay [2] it was 92%; in assay [3] it was 2%.
Taken in the same sequence, the figures for `FC(F)(F)c1ccc2[nH]c(-c3cccc(-c4cccc(CNCc5cnn(-c6ccccc6)n5)c4)c3)nc2c1.O=C(O)C(F)(F)F` were 100%, 28% and 6%.
Regarding `Cc1nnc2sc(-c3cccc(NC(=O)c4ccc(N5CCCCC5)c([N+](=O)[O-])c4)c3)nn12`, the Inhibition stood at 87% in assay [1], 20% in assay [2] and 3% in assay [3].
For the compound `Cc1cc(=NN=Cc2cccc(Cl)c2)c2ccccc2[nH]1`, the Inhibition in assay [1] is recorded as 100%; in assay [2] it was 100%; in assay [3], 22%.
